Results published in ChEMBL document CHEMBL1857833, “Screening and optimization of specific chemical series against human African Trypanosomiasis (HAT)”.
The whole screen tested about 4,400 compounds, of which about 390 (8.9%) showed an effect of 50% or more. For the sample, strong results were picked, then their nearest neighbours and some compounds at random.

The compounds below were run on Trypanosoma brucei (assay: DNDI: Inhibition of Human African Trypanosomiasis, SBRI 427, in vitro at 2 ug.mL-1).
Format: functional

Structure (SMILES)	% inhibition
Cc1ccc(Oc2cc(/C(=N/O)NCc3cccnc3)ccn2)c(C)c1	-3%
O/N=C(\NCc1ccccn1)c1cccnc1Oc1cc(Cl)ccc1Cl	0%
COCCN(Cc1coc(-c2ccccc2C)n1)C(C)C	-31%
CN(Cc1coc(-c2ccc(Cl)cc2Cl)n1)CC1OCCO1	30%
COc1cc(-c2nc(Cn3cnc(C)c3)co2)cc(OC)c1OC	-15%
CC1CCC(N/C(=N\O)c2ccc(Oc3ccc(Cl)cc3)nc2)CC1 (centres undefined)	88%
CN(Cc1coc(-c2ccc(C(F)(F)F)cc2)n1)Cc1ccco1	18%
Cc1ccc2cccc(Oc3cc(/C(=N/O)NCc4c(F)cccc4F)ccn3)c2n1	17%
O/N=C(\NC1CCc2ccccc21)c1ccc(Oc2ccc3oc4ccccc4c3c2)nc1 (centres undefined)	19%
Cc1ccc(/C(=N/O)NC2CC(C)CC(C)(C)C2)c(Oc2cc(Cl)ccc2Cl)n1 (centres undefined)	7%
COc1cccc(Oc2ccc(/C(=N/O)NC3CCN(Cc4ccccc4)C3)cn2)c1 (centres undefined)	-3%
Cc1cc(C)cc(Oc2ccc(/C(=N/O)NCC(C)C)cn2)c1	90%
Cc1ccccc1-c1nc(CN2CCN(c3ccc(F)cc3)CC2)co1	-10%
Cc1ccc(Oc2nc(C)ccc2/C(=N/O)N2CCC3CCCCC3C2)c(C)c1 (centres undefined)	10%
CC(C)(C)COc1ncccc1/C(=N/O)NCC1CCCCC1	-1%
CCc1ccc(Oc2ncccc2/C(=N/O)NC(C)COC)cc1 (centres undefined)	87%
COc1ccc(Oc2ncccc2/C(=N/O)NCc2cccnc2)cc1	-2%
Cc1cn(Cc2coc(-c3ccc(C(C)(C)C)cc3)n2)c(C)n1	58%
CSc1ccc(Oc2nc(C)ccc2/C(=N/O)N2CCCc3ccccc32)cc1C	10%
c1csc(-c2nc(CNC3CCCC3)co2)c1	-11%
Cc1cccc(N2CCN(Cc3coc(-c4ccccc4F)n3)CC2C)c1 (centres undefined)	-21%
COc1cc(-c2nc(CNC3CCc4ccccc43)co2)cc(OC)c1OC (centres undefined)	28%
N/C(=N\O)c1ccnc(Oc2cccc3c2CCCC3)c1	7%
COc1ccc(CN/C(=N\O)c2ccnc(Oc3ccc(C)c4c3CCC4)c2)cc1	21%
COc1cccc(Oc2ccc(/C(=N/O)NC3CCC(C)CC3)cn2)c1 (centres undefined)	89%

Structure (SMILES)	% inhibition
CCCN(Cc1coc(-c2cccc(F)c2)n1)CC1CC1	17%
CSc1ccc(Oc2ncccc2/C(=N/O)NCc2cccnc2)cc1	2%
COc1cc(-c2nc(CNCc3cccc4ccccc34)co2)cc(OC)c1OC	0%
CC(NCc1coc(-c2cccc(F)c2)n1)C(C)(C)C (centres undefined)	8%
COCCN(Cc1coc(-c2cccc3ccccc23)n1)C(C)C	6%
O/N=C(\NCC1CCCCC1)c1ccc(Oc2ccc(Cl)cc2)nc1	93%
Oc1ccc(-c2nc(CN3CCc4ccccc4C3)co2)cc1	8%
Cc1ccc(Oc2ncccc2/C(=N/O)N2CCC3CCCCC3C2)c2c1CCC2 (centres undefined)	-7%
COc1ccc(Oc2ncccc2/C(=N/O)NCc2ccccc2F)cc1	70%
COc1cccc(N2CCN(Cc3coc(-c4ccc(Cl)cc4Cl)n3)CC2)c1	10%
COCC(C)NCc1coc(-c2cccc(C)c2)n1 (centres undefined)	19%
CCC(C)(C)N/C(=N\O)c1ccnc(Oc2cccc(F)c2)c1	1%
COc1cccc(-c2nc(CNC34C[C@H]5C[C@@H](C3)C[C@@H](C4)C5)co2)c1	85%
Clc1cccc(N2CCN(Cc3coc(-c4ccccc4Br)n3)CC2)c1	7%
O/N=C(\NCc1cccs1)c1cccnc1OCc1ccccc1	10%
C1=CCN(Cc2coc(-c3ccco3)n2)CC1	30%
NCCc1cn(Cc2coc(-c3cccs3)n2)c2ccccc12	-15%
c1ccc(-c2nc(CN3CCC4CCCCC4C3)co2)cc1 (centres undefined)	37%
O/N=C(\NC1CCc2ccccc21)c1cccnc1Oc1c(F)cccc1F (centres undefined)	83%
O/N=C(/c1ccnc(Oc2ccc(F)c(Cl)c2)c1)N1CCSC1	-2%
O/N=C(\NCc1ccccc1)c1cccnc1OCc1ccccc1F	37%
Cc1ccc(Oc2ncccc2/C(=N/O)NC(C)C)c2c1CCC2	8%
Cc1ccccc1-c1nc(CN(CCN(C)C)Cc2ccccc2)co1	54%
CSc1ccc(Oc2cc(/C(=N/O)NC3CCCCC3)ccn2)cc1	21%
CCCN(Cc1coc(-c2cccc(C)c2)n1)c1ccccc1	7%

Structure (SMILES)	% inhibition
c1cncc(CN(Cc2cccnc2)Cc2coc(-c3cccc4ccccc34)n2)c1	47%
COc1cc(-c2nc(CN3CCCc4ccccc43)co2)cc(OC)c1OC	6%
CSc1ccc(Oc2ccc(/C(=N/O)NC3CCC(C)CC3)cn2)cc1 (centres undefined)	81%
O/N=C(/c1ccnc(Oc2ccc(Cl)cc2)c1)N1CCCCC1	23%
O/N=C(\NC1CCc2ccccc21)c1ccc(Oc2ccc(-n3ccnc3)cc2)nc1 (centres undefined)	-1%
Cn1nc(C(C)(C)C)cc1NCc1coc(-c2ccccc2Br)n1	-43%
COCC(C)N/C(=N\O)c1cccnc1Oc1ccc(F)cc1 (centres undefined)	13%
CC(C)(C)CNCc1coc(-c2ccccc2Br)n1	7%
Cc1ccc(/C(=N/O)NCc2ccccn2)c(Oc2cc(Cl)ccc2Cl)n1	30%
CCOc1ccccc1N(Cc1ccccc1)Cc1coc(-c2ccc(O)cc2)n1	-16%
Brc1ccccc1-c1nc(CNCCN2CCCCC2)co1	-1%
O/N=C(/c1ccc(Oc2ccc3ccccc3c2)nc1)N1CCC2CCCCC2C1 (centres undefined)	28%
COc1ccc(Oc2ncccc2/C(=N/O)NCc2ccccn2)cc1	2%
c1ccc2c(-c3nc(CNCCCN4CCCC4)co3)cccc2c1	93%
CCN(CCC#N)Cc1coc(-c2ccc(C(F)(F)F)cc2)n1	-3%
CC(C)c1cccc(Oc2cc(/C(=N/O)N3Cc4ccccc4C3)ccn2)c1	67%
Cc1ccc(Oc2nc(C)ccc2/C(N)=N/O)c(C)c1	11%
CCOc1ccccc1-c1nc(CN(c2ccccc2)C2CCCCC2)co1	-3%
CCOc1ccccc1CN/C(=N\O)c1cccnc1Oc1cc(Cl)ccc1Cl	100%
CCOc1ccc(-c2nc(CNC3C[C@H]4C[C@@H]([C@@H]3C)C4(C)C)co2)cc1 (some centres undefined)	-5%
Cc1ccc([C@@H](C)NCc2coc(-c3ccc(Cl)cc3Cl)n2)cc1	14%
CSc1ccc(Oc2nc(C)ccc2/C(=N/O)NCCN(C)C)cc1C	-3%
COCCN(CCOC)Cc1coc(-c2ccc(C(C)(C)C)cc2)n1	-1%
Cc1ccc(/C(=N/O)NCc2ccccc2C)c(Oc2cc(Cl)ccc2Cl)n1	18%
